Test results as given in PubChem BioAssay AID504340 (NMMLSC, 2011).
Several values for one entry are separate records, joined by “and”; a condition that tells them apart may be missing. Equal entries are not always repeated. Unmarked numbers belong to inactive results.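 The calls were made as follows: active = GFP response above 150% of the DMSO control; inconclusive = Under 70 cell events counted for a yeast strain; inactive = the rest.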

Experiment: yeast TOR pathway CIT2-GFP reporter retest – flow cytometry, third cherry pick, single plex, confirmation (AID 504340);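 also: median GFP fluorescence over all cells with no mother versus daughter split; sample signal as a ratio to the plate DMSO mean so 100% equals DMSO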
Settings: S. cerevisiae CIT2-GFP strain, 3 h, at 10 µM, hits give high values

`COc1ccccc1Nc1nc(NCCCN(C)C)nc(N)c1[N+](=O)[O-]` and `COCCCNc1nc(N)c([N+](=O)[O-])c(Nc2ccccc2OC)n1` are the same in GFP response vs DMSO: 107% for the first, 107% for the second.

Compared with `CN1CCN(C(=O)c2cc(COc3ccc(F)cc3Cl)on2)CC1c1ccccc1` (centres undefined), `Brc1ccc2ncnc(NCc3ccccc3)c2c1` is higher in GFP response vs DMSO: 106% for the first, 112% for the second.

First: COCCNc1nc(N)c([N+](=O)[O-])c(Nc2ccc(F)cc2)n1
Second: Nc1nc(NCCOCCO)nc(Nc2cccc(F)c2)c1[N+](=O)[O-]
The GFP response vs DMSO of the first is higher: 101% for the first, 96.1% for the second.

Compared with `O=C(O)CCS(=O)(=O)c1nc(-c2cccs2)cc(C(F)(F)F)n1`, `COc1ccccc1-c1cc(C(F)(F)F)nc(S(=O)(=O)CCCC(=O)O)n1` is higher in GFP response vs DMSO: 106% for the first, 111% for the second.

Going from `COC(=O)c1cc(=O)c2cccc(OC)c2[nH]1` to `COc1ccc(OC)c2c(=O)cc(C(=O)O)[nH]c12`, the GFP response vs DMSO rises from 101% to 111%.

Compared with `CCN(CC)c1ncnc2ccc(Br)cc12`, `CS(=O)(=O)Oc1ccc(Br)c2cccnc12` is higher in GFP response vs DMSO: 97.7% for the first, 103% for the second.

Compared with `Nn1cnc2c(c1=O)C1(CCCCC1)Cc1ccccc1-2`, `CCC(=O)Nn1cnc2c(c1=O)C1(CCCCC1)Cc1ccccc1-2` is lower in GFP response vs DMSO: 129% for the first, 99.3% for the second.

Going from `Nc1ncnc(Nc2cc(Cl)cc(Cl)c2)c1[N+](=O)[O-]` to `COc1ccccc1Nc1nc(NCC(C)C)nc(N)c1[N+](=O)[O-]`, the GFP response vs DMSO rises from 97.7% to 114%.

Compared with `Cn1c(NCCO)nc2c(c1=O)C1(CCCCC1)Cc1ccccc1-2`, `O=C1c2ccccc2C(=O)c2c1cccc2N(CCO)CCO` is lower in GFP response vs DMSO: 116% for the first, 92.8% for the second.

Compared with `O=C(O)c1ccccc1-c1ccccc1C(=O)Nc1ccc(-c2nc3cc(Cl)ccc3o2)cc1`, `O=C(Nc1ccc(-c2nc3ccccc3o2)cc1)c1cccnc1` is lower in GFP response vs DMSO: 99.3% for the first, 96.1% for the second.

Going from `Cc1nc(Nc2ccc(Br)cc2Br)c([N+](=O)[O-])c(=O)[nH]1` to `Cc1cccc(Nc2cc(=O)[nH]c(=O)[nH]2)c1C`, the GFP response vs DMSO falls from 103% to 96.1%.

Compared with `COc1cccc(NC(=O)CC(C)=O)c1`, `COc1cccc(N/C=C/C(=O)c2ccc(Cl)cc2)c1` is higher in GFP response vs DMSO: 106% for the first, 107% for the second.

`O=C(Nc1ccccc1)O/N=C1\CCCCC1c1ccc([N+](=O)[O-])cc1[N+](=O)[O-]` (centres undefined) and `O=C(Nc1cccc(Cl)c1)ON=C1c2ccccc2-c2ccccc21` are the same in GFP response vs DMSO: 101% for the first, 101% for the second.

Compared with `CC1=NNC(=O)/C1=C\c1cn(-c2ccccc2)nc1-c1ccc(F)cc1`, `O=C(N/N=C/c1ccccc1)c1cccc2ccccc12` is lower in GFP response vs DMSO: 124% for the first, 97.7% for the second.

First: Cc1ccc(C(=O)/C=C/Nc2cccc(O)c2)cc1
Second: Cc1ccc(Nc2nc(N)[nH]c(=O)c2N=O)cc1
The GFP response vs DMSO of the first is higher: 109% for the first, 106% for the second.

Going from `CCN(CC)C(=O)Oc1cc(=O)n(C)c2ccccc12` to `COc1cccc2c(Cl)c(CCCl)c(C)nc12`, the GFP response vs DMSO rises from 101% to 111%.

Compared with `COC(=O)COc1c(Cl)cc(Cl)c2ccc(C)nc12`, `Cc1ccc2c(Cl)cc(Cl)c(OCC(=O)O)c2n1` is higher in GFP response vs DMSO: 106% for the first, 109% for the second.

Going from `Nc1[nH]c(=O)nc(Nc2ccccc2)c1N=O` to `CC(=O)NCCOc1cccc2cccnc12`, the GFP response vs DMSO rises from 92.8% to 104%.

First: O=c1cc(C(F)(F)F)[nH]c2c(OC(F)(F)F)cccc12
Second: OCc1ccnc2c(O)cccc12
The GFP response vs DMSO of the first is higher: 107% for the first, 94.5% for the second.

With `COCC(C)NC(=O)CCS(=O)(=O)c1nc(-c2ccc(OC)cc2)cc(C(F)(F)F)n1` (centres undefined) the GFP response vs DMSO was 103% and 92.8%.
